{"source": "PubChem BioAssay AID431", "about": "(Sanford-Burnham Center for Chemical Genomics, 2006)", "note": "Among all 63,000 compounds or so, about 1,100 (1.7%) were called active.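 The calls were made as follows: active = compounds whose percent cytotoxicity in the single-dose primary screen, scaled between solvent and toxic-drug controls, exceeds 50; inactive = the rest.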 Shown is part of a subset that was picked to be rich in actives. Measured potencies and affinities stand elsewhere."}
{"test": "viability loss of HPDE-C7K cells – cell-based, fluorescence, HTS, primary screen (AID 431);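 also: 0% = DMSO solvent wells and 100% = doxorubicin-treated wells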", "settings": "HPDE-C7K KRASV12 cells, Alamar Blue viability, 48 h; at 10 µM; active compounds read high"}
{"smiles": "Cc1cccc(CN2CCN(c3ccccn3)CC2)c1", "cytotoxicity": "-9.1% (inactive)"}
{"smiles": "O=C1SC(SCc2ccccc2)=N/C1=C\\c1ccco1", "cytotoxicity": "42.6% (inactive)"}
{"smiles": "CCCCC(=O)O[C@]1(C(=O)CO)CC[C@H]2[C@@H]3CCC4=CC(=O)CC[C@]4(C)[C@H]3[C@@H](O)C[C@@]21C", "cytotoxicity": "-3.2% (inactive)"}
{"smiles": "c1ccc2c(c1)nc(Nc1ccc3c(c1)OCO3)c1nnnn12", "cytotoxicity": "-10.2% (inactive)"}
{"smiles": "C=CCn1c(=N)c(C(=O)OCC)cc2c(=O)n3cccc(C)c3nc21", "cytotoxicity": "9.2% (inactive)"}
{"smiles": "Cc1c(C(C)O)nnn1-c1nonc1N", "note": "(stereo unspecified)", "cytotoxicity": "7.8% (inactive)"}
{"smiles": "CCCc1nnc(NC(=O)c2c(O)c3cccc4c3n(c2=O)CCC4)s1", "cytotoxicity": "7.3% (inactive)"}
{"smiles": "Cc1cc2cc(CNC(=O)c3ccc4c(c3)OCO4)ccc2[nH]1", "cytotoxicity": "15.6% (inactive)"}
{"smiles": "CCN1C(=O)CS/C1=N\\c1nccs1", "cytotoxicity": "-4.6% (inactive)"}
{"smiles": "COc1ccc(-n2c(NC(=O)c3ccco3)c(C#N)c3nc4ccccc4nc32)cc1", "cytotoxicity": "9.7% (inactive)"}
{"smiles": "CCn1c(SCC(=O)c2cc(OC)ccc2OC)nc2c1c(=O)n(C)c(=O)n2C", "cytotoxicity": "-4.8% (inactive)"}
{"smiles": "Cc1sc2nc(SCC(=O)NCc3ccco3)n(-c3ccccc3)c(=O)c2c1C", "cytotoxicity": "7.2% (inactive)"}
{"smiles": "COC(=O)c1ccc(CSc2nnc(NCc3ccccc3)s2)o1", "cytotoxicity": "-2.2% (inactive)"}
{"smiles": "Cc1ccc(C(=O)CSC2=C(C#N)C(c3ccco3)CC(=O)N2)c(C)c1", "note": "(stereo unspecified)", "cytotoxicity": "5% (inactive)"}
{"smiles": "Cc1nc(NC(=O)c2csc3ccccc23)sc1C", "cytotoxicity": "2.8% (inactive)"}
{"smiles": "CCOC(=O)Cc1nnc2c(Nc3ccc(Cl)cc3)nc3nonc3n12", "cytotoxicity": "70.2% (active)"}
{"smiles": "Cc1nnc(C)n1/N=C/c1cc(Br)ccc1O", "cytotoxicity": "-18.8% (inactive)"}
{"smiles": "CCC(C)C1C(C#N)=C(N)Oc2n[nH]c(C)c21", "note": "(stereo unspecified)", "cytotoxicity": "7.5% (inactive)"}
{"smiles": "COc1ccc(C2=NOC(C(=O)NCc3ccc(F)cc3)C2)cc1OC", "note": "(stereo unspecified)", "cytotoxicity": "58.9% (active)"}
{"smiles": "COCCn1c(N)c(C(=O)NCc2cccs2)c2nc3ccccc3nc21", "cytotoxicity": "9.2% (inactive)"}
{"smiles": "O=C(COn1nnc2ccc(C(F)(F)F)cc21)Nc1nnc(-c2ccccc2)o1", "cytotoxicity": "59.2% (active)"}
{"smiles": "N#Cc1c(N2CCCCC2)nc(N2CCCCC2)c2c1CCN(Cc1ccccc1)C2", "cytotoxicity": "-4.7% (inactive)"}
{"smiles": "O=C(NC1CC2CCCC(C1)N2C1CC1)NC12CC3CC(CC(C3)C1)C2", "note": "(stereo unspecified)", "cytotoxicity": "5.1% (inactive)"}
{"smiles": "Fc1ccc2[nH]c3c(N4CCN(c5ccccc5)CC4)ncnc3c2c1", "cytotoxicity": "-3.9% (inactive)"}
{"smiles": "O=C(Nc1ccccc1N1CCCC1)c1ccc(Br)o1", "cytotoxicity": "-3.3% (inactive)"}
{"smiles": "C=CCn1c(SCC2=C(C(=O)OCC)C(C)NC(=O)N2)nnc1C1CCCCC1", "note": "(stereo unspecified)", "cytotoxicity": "-17.2% (inactive)"}
{"smiles": "OCCOCCN1CCN(C(c2ccccc2)c2ccc(Cl)cc2)CC1", "note": "(stereo unspecified)", "cytotoxicity": "26.4% (inactive)"}
{"smiles": "COC(=O)c1ccc(/C(O)=C(\\C#N)c2nc3ccccc3s2)cc1", "cytotoxicity": "52.1% (active)"}
{"smiles": "Cn1nc(-c2ccc(Cl)cc2)c2cc(C(=O)N3CCOCC3)sc21", "cytotoxicity": "8.6% (inactive)"}
{"smiles": "Cc1ccc(S(=O)(=O)C(C#N)c2nc3ccccc3nc2N2CCC(C)CC2)cc1", "note": "(stereo unspecified)", "cytotoxicity": "30.1% (inactive)"}
{"smiles": "Cc1cc(C(=O)COc2ncnc3sccc23)c(C)n1C1CC1", "cytotoxicity": "-0.1% (inactive)"}
{"smiles": "CCn1c(SCC(=O)Nc2ccc(S(=O)(=O)Nc3ccccn3)cc2)nnc1-c1ccncc1", "cytotoxicity": "-0.6% (inactive)"}
{"smiles": "CC(C)N1C(=O)C2C(C(=O)NC3CCCCC3)C3C=CC2(O3)C1C(=O)NC1CCCCC1", "note": "(stereo unspecified)", "cytotoxicity": "13.7% (inactive)"}
{"smiles": "CC(C)Sc1nc(SCC(=O)NCc2ccco2)c2c3c(sc2n1)COC(C)(C)C3", "cytotoxicity": "0.4% (inactive)"}
{"smiles": "Nc1nc(-c2ccccc2)cc(C(F)(F)F)n1", "cytotoxicity": "-1.4% (inactive)"}
{"smiles": "Clc1ccc2oc(-c3ccccc3)nc2c1", "cytotoxicity": "3.5% (inactive)"}
{"smiles": "O=C(O)c1ccc(NS(=O)(=O)c2ccc3c(c2)OCCO3)cc1", "cytotoxicity": "1.7% (inactive)"}
{"smiles": "Cc1ccc(NCc2nnc3n2CCCCC3)cc1", "cytotoxicity": "-2.7% (inactive)"}
{"smiles": "CSc1nnc([C@H](C)NC(=O)OC(C)(C)C)o1", "cytotoxicity": "-22.1% (inactive)"}
{"smiles": "CCC(C)n1nccc1NC(=O)C(C)OC(=O)c1cc2ccccc2[nH]1", "note": "(stereo unspecified)", "cytotoxicity": "7% (inactive)"}
{"smiles": "CC(=O)c1sc(NC(=O)C2(F)C(F)(F)C(F)(F)C(F)(F)C(F)(F)C2(F)F)nc1C", "cytotoxicity": "51% (active)"}
{"smiles": "COC(=O)c1ccsc1NC(=O)CN1C(=O)CCC1=O", "cytotoxicity": "-1.3% (inactive)"}
{"smiles": "COc1ccc(C2N=C(Nc3ccc(C)cc3)Nc3nc(C)cc(=O)n32)cc1", "note": "(stereo unspecified)", "cytotoxicity": "2.4% (inactive)"}
{"smiles": "CO[C@H]1C[C@@H]2CC[C@@H](C)[C@@](O)(O2)C(=O)C(=O)N2CCCC[C@H]2C(=O)O[C@H]([C@H](C)C[C@@H]2CC[C@@H](O)[C@H](OC)C2)CC(=O)[C@H](C)C=C(C)[C@@H](O)[C@@H](OC)C(=O)[C@H](C)C[C@H](C)C=CC=CC=C1C", "cytotoxicity": "91% (active)"}
{"smiles": "COc1ccc(C(=O)c2ccc(OC)c(OC)c2)cc1OC", "cytotoxicity": "-8.4% (inactive)"}
{"smiles": "CC1(C)Cc2c(c(N3CCOCC3)nc3sc(C(=O)N4CCCCC4)c(N)c23)CO1", "cytotoxicity": "-5.9% (inactive)"}
{"smiles": "Cc1cccc(N2CCN(C(=O)c3ccc(Cl)c(S(=O)(=O)NCc4ccco4)c3)CC2)c1C", "cytotoxicity": "55.9% (active)"}
{"smiles": "Cc1cccc(S(=O)(=O)C(C#N)c2nc3ccccc3nc2N2CC(C)OC(C)C2)c1", "note": "(stereo unspecified)", "cytotoxicity": "7.7% (inactive)"}
{"smiles": "c1ccc(-c2nnc(N3CCN(c4ccccn4)CC3)c3ccccc23)cc1", "cytotoxicity": "-2.1% (inactive)"}
{"smiles": "N#CC1=C(SCC(=O)NC2CC2)NC(=O)C(C#N)C12CCCCC2", "note": "(stereo unspecified)", "cytotoxicity": "-27.1% (inactive)"}
{"smiles": "COC(=O)C1=C(C)NC(=O)CC1c1cccc(Cl)c1Cl", "note": "(stereo unspecified)", "cytotoxicity": "-0.8% (inactive)"}
{"smiles": "COc1ccc(NC(=O)CSc2nnc(-c3ccco3)n2C)cc1", "cytotoxicity": "0.5% (inactive)"}
{"smiles": "O=S(=O)(Nc1ccc(-c2nc3ccccc3o2)cc1)c1ccccc1", "cytotoxicity": "52% (active)"}
{"smiles": "COc1ccccc1C1(CC(=O)N2CCOCC2)CCOC(C(C)C)C1", "note": "(stereo unspecified)", "cytotoxicity": "-15.3% (inactive)"}
{"smiles": "Clc1ccc(OCCn2ccnc2)c(Cl)c1", "cytotoxicity": "-10.5% (inactive)"}
{"smiles": "CCOCC(=O)Nc1nc2ccc(OCC)cc2s1", "cytotoxicity": "4.3% (inactive)"}
{"smiles": "Cc1cc2n(n1)C(c1ccccc1)Nc1ccccc1-2", "note": "(stereo unspecified)", "cytotoxicity": "15.3% (inactive)"}
{"smiles": "Cc1ccc(O)c(-c2cc(C(=O)Nc3ccc(S(=O)(=O)N4CC(C)OC(C)C4)cc3)[nH]n2)c1", "note": "(stereo unspecified)", "cytotoxicity": "-13.4% (inactive)"}
{"smiles": "Cc1onc(-c2ccccc2)c1C(N)=O", "cytotoxicity": "50.5% (active)"}
{"smiles": "COCCNC(=O)c1ccc(NS(C)(=O)=O)cc1", "cytotoxicity": "-8% (inactive)"}
{"smiles": "Cc1cccc(C)c1NC(=O)CSc1nnc(Cn2nnc(-c3ccccc3)n2)n1-c1ccccc1", "cytotoxicity": "-8.4% (inactive)"}
